BAZ2B block: blocks human BAZ2B; Q9UIF8; AlphaScreen BAZ2B-H3K14Ac peptide displacement; Potency, µM (series often up to 114 µM), for the others: top-dose activity change, negative = inhibition, most hits filed as inhibitors; actives 4.4% (n = 360,000); AID 504333; also: % is scaled to controls: 0 for no effect and ±100 for the full control effect; nearly all actives have a fitted effect of over 60% in size
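AlphaScreen displacement: compounds (up to 110uM) incubated 30 min at room temperature with a preformed 50 nM BAZ2B/50 nM biotinylated H3K14Ac peptide complex in PBS pH 7.4 with Tween-20. Donor and acceptor beads at 10 ug/mL final added, 20 min light-protected before reading.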
HP1b chromo inh: inhibitors of HP1-beta chromodomain binding to methylated histone tails. AlphaScreen HP1-beta / biotin-H3K9me3 peptide binding. AID 540317. P83916. Potency, µM (titrated, usually from 114 µM), for inactives: at the highest dose activity change, negative = inhibition, hits mostly inhibitors. actives 0.56% (n = 390,000); also: nearly all actives have a fitted effect of over 70% in size
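AlphaScreen: HP1-beta (50 nM) preformed 30 min with biotin-H3(1-18)K9me3 peptide (50 nM) in PBS pH 7.4, 0.01% Tween-20. Compound added for 30 min at RT, then streptavidin donor/nickel chelate acceptor beads (10 ug/mL) for 30 min.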
G9a block: inhibitors of human histone lysine methyltransferase G9a; G9a H3K9 monomethylation, AlphaScreen, 2 h; Potency, µM (doses to about 102 µM), without a hit: at the highest dose activity, negative = inhibition, usual class: inhibitors; actives 8.8% (n = 350,000); also: % is scaled to controls: 0 for no effect and ±100 for the full control effect; nearly all actives have a fitted effect of over 75% in size
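Signal arises when biotinylated H3K9 peptide, once monomethylated, bridges streptavidin donor and antibody-captured acceptor beads. Enzyme at 20 nM was preincubated 15 min with test compounds; peptide 500 nM and SAM 20 uM then reacted for 2 h.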
L3MBTL1 block: blocks human L3MBTL1. Q9Y468. AlphaScreen L3MBTL1–H3K9me1 peptide binding. Potency, µM (titrated, usually from 57.1 µM), for the others: at the top dose activity, negative = inhibition, most hits filed as inhibitors. actives 0.66% (n = 230,000). AID 485360; also: % is scaled to controls: 0 for no effect and ±100 for the full control effect; nearly all actives have a fitted effect of over 60% in size
Target sequence (Q9Y468 whole entry, looked up): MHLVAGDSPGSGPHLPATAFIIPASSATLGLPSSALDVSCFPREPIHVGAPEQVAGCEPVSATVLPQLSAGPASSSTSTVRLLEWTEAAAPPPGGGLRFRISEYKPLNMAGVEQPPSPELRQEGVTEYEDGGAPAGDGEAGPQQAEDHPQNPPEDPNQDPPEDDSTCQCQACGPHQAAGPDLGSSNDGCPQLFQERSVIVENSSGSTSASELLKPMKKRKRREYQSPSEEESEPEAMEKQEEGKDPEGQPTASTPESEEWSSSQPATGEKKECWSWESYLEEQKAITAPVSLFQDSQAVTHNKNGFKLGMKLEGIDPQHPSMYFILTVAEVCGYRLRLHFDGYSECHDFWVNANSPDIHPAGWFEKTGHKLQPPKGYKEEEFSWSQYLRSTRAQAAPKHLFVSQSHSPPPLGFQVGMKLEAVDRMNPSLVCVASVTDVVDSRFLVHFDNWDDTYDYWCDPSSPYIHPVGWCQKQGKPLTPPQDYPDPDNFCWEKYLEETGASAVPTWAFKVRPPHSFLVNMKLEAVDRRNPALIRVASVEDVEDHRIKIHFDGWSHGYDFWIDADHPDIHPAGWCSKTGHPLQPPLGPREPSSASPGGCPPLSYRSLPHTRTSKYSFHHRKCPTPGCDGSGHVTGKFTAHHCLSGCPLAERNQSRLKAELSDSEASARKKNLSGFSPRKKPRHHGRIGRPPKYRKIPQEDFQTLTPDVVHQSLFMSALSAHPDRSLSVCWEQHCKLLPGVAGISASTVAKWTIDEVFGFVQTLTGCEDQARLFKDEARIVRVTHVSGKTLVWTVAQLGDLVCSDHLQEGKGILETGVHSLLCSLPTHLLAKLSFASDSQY
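Read-out is AlphaScreen signal from streptavidin donor and nickel chelate acceptor beads (10 ug/mL final each) bridging L3MBTL1 (50 nM) and biotinylated K9-monomethylated H3(1-15) peptide (75 nM), after 30 min compound exposure at room temperature.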
JMJD2A Tudor: JMJD2A Tudor domain (human) inhibition; O75164; AlphaScreen JMJD2A-Tudor / H3K4me3 peptide binding; Potency, µM (doses to about 114 µM), for inactives: at the top dose activity change, negative = inhibition, actives largely listed as inhibitors; actives 4.4% (n = 390,000); AID 504339; also: % is scaled to controls: 0 for no effect and ±100 for the full control effect; nearly all actives have a fitted effect of over 50% in size
Active calls of the source: *; u = inconclusive; x = not tested or not shown; [ ] = another dose, or the depositor's remark. Hits are enriched below; roughly 11% of the tested compounds scored in any of these assays. Calls follow the shape of the dose curve; as a rule, active = well fitted inhibition curve with a large enough effect; inconclusive = small, poorly fitted or top-dose-only effect; inactive = no such curve, though single readings can be large or run the other way. Potency is read from the fitted curve at half-maximal effect.

SMILES | BAZ2B block | HP1b chromo inh | G9a block | L3MBTL1 block | JMJD2A Tudor
Cc1cc(C)c(NC(=O)/C=C\C(=O)O)c([N+](=O)[O-])c1 | 2.1% | 9.2% | 3.55µM* | x | u
COc1ccc(CN2CCNC(=O)C2CC(=O)N(C)Cc2nc(C)cs2)c(OC)c1 (centres undefined) | -32.6% | 8.5% | 50.1µM* | x | -8.0%
CCOc1ccc(CNC(=O)Cc2ccc(NC(=O)N3CCSc4ncccc43)cc2)cc1 | -16.5% | 24.8% | -5.8%[59 µM] | x | -8.3%
COc1ccc(-c2nc3ccccn3c2Nc2ccccc2C)cc1 | x | u | x | x | 56.2µM*
Cc1c(/C(O)=C2\C(=O)C(=O)N(CCN(C)C)C2c2cccs2)cnn1-c1ccccc1 (centres undefined) | -24.0% | 9.4% | 20µM* | -3.5% | -6.8%[11.4 µM]
COc1cc(C(=O)O/N=C2\CCCc3c2ccc(OC)c3[N+](=O)[O-])cc(OC)c1OC | -2.9% | 47.5% | u | 2.3% | -5.5%[11.4 µM]
CCN1CCN(S(=O)(=O)c2ccc3ccccc3c2)CC1 | 4.5% | 25.0% | -19.5% | x | -10.3%
CC(C)c1ccc(Nc2c(-c3ccccc3O)nc3cnccn23)cc1 | u | 2.9% | u | x | u
CCOC(=O)C1=C(N)n2c(s/c(=C/c3ccccc3)c2=O)=C(C(=O)OCC)C1c1ccccc1 (centres undefined) | -24.2%[57.1 µM] | x | 12.3% | -3.7% | x
CCC(=O)N1CCc2cc(Br)cc(S(=O)(=O)N3CCN(c4ccc(C)cc4)C(C)C3)c21 (centres undefined) | 1.3% | 32.3% | 9.4%[59 µM] | x | -9.2%
O=C(NNC1=C(C(=O)C(F)(F)F)CCC1)c1cccnc1 | -22.0% | 22.4% | 14.3% | -4.0% | -16.3%
FC(F)Oc1ccc(NC(=S)Nn2cnnc2)cc1 | -9.1% | -26.5% | 6.31µM* | x | u
O=C(NCc1ccccc1Cl)c1ccc2c(=O)n(CCCN3CCCC3=O)c(=S)[nH]c2c1 | 3.8% | 22.2% | -10.8%[59 µM] | 1.4% | -9.8%
CC(C)C[C@H](N)c1cn([C@@H](Cc2cc3ccccc3[nH]2)C(=O)N2CCNCC2)nn1 | -22.3% | 12.5% | u | -4.2% | u
COc1ccc(C(=O)N/N=C/c2cc3ccccc3[nH]c2=S)cc1 | u | -5.3% | 0.708µM* | x | 3.16µM*
COc1ccc2c(c1)CCc1c(C(=O)Nc3cc(OC)c(Cl)cc3OC)noc1-2 | -1.0% | -0.7% | -10.0%[59 µM] | x | -11.6%
CCN=C1NN=C(c2cc(C)n(CCc3ccccc3)c2C)CS1 | -38.3% | u | u | x | 56.2µM*
N#Cc1ccc(-c2ccco2)nc1SCc1ccccc1 | 18.5% | 41.7% | 28.2µM* | 41.0% | 83.8%
COc1ccc(OCCOCCOc2ccc(C)cc2[N+](=O)[O-])cc1 | 9.4% | 40.1% | 19.3%[59 µM] | 7.1% | -3.6%
COc1cccc(C2NC(=O)c3sc(=S)n(-c4ccccc4)c3N2)c1 (centres undefined) | -31.1% | 27.9% | 39.8µM* | x | -26.0%
CSc1cccc(NC(=S)N(CCCN2CCCC2)Cc2cccs2)c1 | u | -10.1% | -3.7%[59 µM] | x | u
CCOc1ccc(NS(=O)(=O)c2ccc3[nH]c4c(c3c2)CCCCC4)cc1 | -27.4%[57.1 µM] | -14.1% | u | x | 28.2µM*
N#Cc1nc(-c2cccs2)oc1N1CCN(Cc2ccccc2)CC1 | 25.1µM* | u | u | x | u
CC(=O)Nc1ccc(S(=O)(=O)NNC2=NS(=O)(=O)c3ccccc32)cc1 | 70.8µM* | 50.4% | -45.2% | x | -34.3%
COc1ccc(C2CC(=O)Oc3c(C(CCN4CCOCC4)c4ccc5c(c4)OCO5)c(OC)cc(OC)c32)cc1 (centres undefined) | x | -27.6% | x | x | 56.2µM*
SMILES | BAZ2B block | HP1b chromo inh | G9a block | L3MBTL1 block | JMJD2A Tudor
CCOCCCNCC(=O)Nc1ccc(OC(F)(F)F)cc1 | 79.4µM* | u | 50.1µM* | x | 39.8µM*
Fc1ccc(CNCc2ccccc2Cl)cc1 | x | u | 2.82µM* | 12.1% | 20µM*
CCCCN(CCCNC(=O)CN1N=C(c2ccc(C)cc2)CCC1=O)c1ccccc1 | 20µM* | u | 14.1µM* | x | 39.8µM*
Cc1ccc(NC(=O)C(=Cc2ccc(C(=O)O)cc2)C(=O)Nc2ccc(C)cc2C)c(C)c1 | -17.8% | 24.7% | 6.8%[12.7 µM] | 0.4% | -10.9%
COc1ccc(C(=O)c2sc(Nc3ccccc3)nc2N)cc1 | -9.6% | 31.4% | -14.9% | -11.9% | -19.6%
O=C(Nc1ccc2oc(-c3ccncc3)nc2c1)c1ccc(Br)o1 | -18.6% | -2.6% | 31.6µM* | x | -14.1%
COc1cc(-c2nnn(CC(=O)Nc3ccc(OC(F)(F)F)cc3)n2)cc(OC)c1OC | -16.2% | 27.1% | 7.5%[59 µM] | x | 3.7%
CCOc1ccc(CC(=O)Nc2c3c(nn2C(C)(C)C)CS(=O)(=O)C3)cc1 | -13.6% | 18.7% | 79.4µM* | x | -3.5%
CC(Sc1nnc(-c2ccco2)n1N)C(=O)NCC1CCCO1 (centres undefined) | -6.5% | 40.1% | 11.2%[12.7 µM] | -2.1% | -2.7%
CCOC(=O)c1ccc(NC(=O)CC2Nc3ccccc3NC2=O)cc1 (centres undefined) | -13.6% | 30.2% | -25.3%[59 µM] | x | -6.9%
CC1=NN(C(N)=S)C(=O)C1N=Nc1ccc(Cl)cc1 (centres undefined) | -6.1% | u | 70.8µM* | 4.4% | u
Cc1cccc(-c2nc3c4ccccc4nc(N4CCN(c5ccccc5F)CC4)n3n2)c1 | 2.0% | 43.9% | u | x | -6.5%
CCOc1ccc(N2CC(NC(=O)C(=O)c3c[nH]c4ccccc34)CC2=O)cc1 (centres undefined) | -3.5% | 15.2% | -5.5%[59 µM] | x | -12.0%
COc1ccc(OC)c(NC(=O)COc2coc(CN3CCc4ccccc43)cc2=O)c1 | u | 5.9% | u | -20.8% | -28.3%
O=C(CNC(=O)/C=C/c1ccco1)N=Nc1c(O)[nH]c2ccccc12 | 56.2µM* | 39.3% | 35.5µM* | x | -3.9%
Cc1ccc(Cn2c(C)c3cnn(CC(=O)N4CCN(c5ccc(F)cc5)CC4)c(=O)c3c2C)cc1 | u | 11.4% | u | x | u
Cc1ccc(C(=O)CSc2nnc(-c3ccco3)n2CC2CCCO2)cc1 (centres undefined) | 1.9% | 9.2% | 11.2µM* | 3.8% | -31.5%
Cc1ccc(-c2csc(NCCn3c(-c4ccncc4)nc4ccccc43)n2)cc1 | -37.0% | 5.9% | 20µM* | -3.1% | -22.7%
O=C1c2ccccc2C(=O)N1c1ccccc1O | x | x | x | x | 0.7%
CN(C)CCCNC(NC(=O)/C=C/c1ccccc1)C(Cl)(Cl)Cl (centres undefined) | -7.9% | 17.2% | 0.5% | -5.5% | -8.7%
O=C(COC(=O)c1cc(Br)ccc1O)NNC(=O)c1ccc(Cl)cc1 | 5.6% | 28.8% | 44.7µM* | 8.5% | -7.6%
Cc1csc(Nc2ccc(C(=O)O)cc2)n1 | -2.4% | 33.7% | -33.3% | 0.3% | 10.9%

Screening data: PubChem BioAssay, National Center for Advancing Translational Sciences (NCATS)
